{"source": "PubChem BioAssay (NCATS)", "note": "Inconclusive results are not listed. A call without a number means that no potency is given here. Active and inactive are the calls of the source. The call rests on the fitted dose curve; in most records, active means well fitted inhibition curve with a large enough effect; inconclusive means small, poorly fitted or top-dose-only effect; inactive means no such curve, though single readings can be large or run the other way. Potency means the concentration at half of the fitted maximal effect."}
{"test": "qHTS Screen of the MIPE 4.0 Collection Against Ewings Sarcoma (EW8) (AID 1259255); further: nearly all actives have a fitted effect of over 35% in size", "conditions": "EW8 Ewing sarcoma viability, CellTiter-Glo, 48 h; series mostly up to 45.8 µM", "how_it_was_run": "(§1)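 Compound titrations go onto adherent log-phase cells 4 h after seeding, incubate 48 h at 37C, then CellTiter-Glo luminescence reports viability relative to DMSO and cell-free controls.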"}
{"compound": "CN(C)CCCNC(=O)c1ccc(-c2cc(O)c3ncccc3c2)cc1", "Potency": "14.8 µM (active)"}
{"compound": "Cc1ccc(C(=O)N(CCCN)[C@@H](c2oc3cc(Cl)ccc3c(=O)c2Cc2ccccc2)C(C)C)cc1", "Potency": "inactive"}
{"compound": "CN1C(=O)C(Cc2c[nH]c3ccccc23)NC1=S", "note": "(stereo unspecified)", "Potency": "inactive"}
{"test": "qHTS Screen of the MIPE 4.0 Collection Against Ewings Sarcoma (TC32) (AID 1259256); further: nearly all actives have a fitted effect of over 45% in size", "conditions": "TC32 Ewing sarcoma viability, CellTiter-Glo, 48 h; series mostly up to 45.8 µM", "how_it_was_run": "as §1"}
{"compound": "O=C(c1ccc(F)c(F)c1Nc1ccc(I)cc1F)N1CC(O)([C@H]2CCCCN2)C1", "Potency": "20.9 µM (active)"}
{"compound": "CC(C)(F)C[C@H](N[C@@H](c1ccc(-c2ccc(S(C)(=O)=O)cc2)cc1)C(F)(F)F)C(=O)NC1(C#N)CC1", "Potency": "18.7 µM (active)"}
{"compound": "COc1cc(C=CC(=O)O)ccc1O", "Potency": "inactive"}
{"compound": "CC(C)[C@H](O)C(=O)N[C@@H](C)C(=O)N[C@@H]1C(=O)N(C)CCc2ccccc21", "Potency": "inactive"}
{"compound": "C[C@H](CCC(=O)O)[C@H]1CC[C@H]2[C@H]3[C@@H](CC[C@]12C)[C@@]1(C)CC[C@@H](O)C[C@H]1C[C@@H]3O", "Potency": "inactive"}
{"compound": "CN[C@H]1[C@@H](O[C@@H]2[C@H](O[C@@H]3[C@@H](O)[C@@H](O)[C@@H](N=C(N)N)[C@@H](O)[C@@H]3N=C(N)N)O[C@H](C)[C@@]2(O)C=O)O[C@@H](CO)[C@@H](O)[C@H]1O", "Potency": "inactive"}
{"compound": "C[C@@H]1CC=CC=CC=CC=C[C@@H](O[C@@H]2O[C@H](C)[C@@H](O)[C@H](N)[C@H]2O)C[C@@H]2O[C@](O)(C[C@@H](O)C[C@@H]3O[C@@H]3C=CC(=O)O1)C[C@H](O)[C@@H]2C(=O)O", "Potency": "14.8 µM (active)"}
{"compound": "CN(C)c1nc(Cc2ccc(NC(=O)c3ccc(C(F)(F)F)cc3)cc2)nc(N(C)C)c1CC(=O)O", "Potency": "inactive"}
